# Measured values: PubChem BioAssay (NCI)
# About 83,000 compounds went through this panel and 20% of them were active in at least one assay; those are over-represented in the sample as a whole.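 Note: values are percent growth. 100 is the growth of untreated cells, values between 100 and 0 indicate rising inhibition; between -100 and 0 indicates cell death.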 Values without a mark were called inactive. Calls of active or inactive are those of the source.
# System: A549/ATCC NSCLC
# Assay: NCI-60 one-dose screen, 48 h (100 = growth as untreated, 0 = no growth, -100 = all killed)
# Conditions: 10 µM unless noted
# Method: Growth inhibition of the A549/ATCC human Non-Small Cell Lung tumor cell line is measured as a screen for anti-cancer activity. Cells are grown in 96 well plates and exposed to the test compound for 48 hours. Compounds are tested at a single concentration, which is 10^-5 M for most compounds. The reported endpoint is percent growth (GI% or GIPRCNT), where numbers from 0 - 100% represent growth inhibition, and numbers from -100% - 0 represent cell death. For example, a value of 40 represents 60% growth inhibition. A value of 0 means no net growth occurred over the course of the experiment. A value of -40 indicates 40% of cells at the beginning of the experiment died by the end of the experiment. A value of -100 means all cells are dead at the end of the experiment.
# NCI-60 Human Tumor Cell Lines Screen was performed using the standard one-dose NCI protocol, which is described in more detail at https://dtp.cancer.gov/discovery_development/nci-60/default.htm.
# Compounds with GIPRCNT values below 10 were considered active. Activity score was based on GIPRCNT using the following formula: […]
# Score is 0 for GIPRCNT values of 100 or above, 50 for GIPRCNT values of 0, and 100 for GIPRCNT values of -100.
row,SMILES,growth
1,CCCCSc1nc(Nc2ccc(S(N)(=O)=O)cc2)c(C#N)c(-c2ccc(Cl)cc2)n1,1.68% (active)
2,O=C(NNc1ccccc1)n1c(=O)c2ccccc2c(=O)n1-c1ccccc1,83.1%
3,COc1cc(OC)cc(-c2cc3ccc(N(C)C)cc3c(=O)[nH]2)c1,24.4%
4,Nc1nnc(-c2c[nH]c3ccc(Br)cc23)c(-c2c[nH]c3ncc(Br)cc23)n1,42.2%
5,Cc1ccc2c(N)c(C(=O)Nc3ccc(OC(F)(F)F)cc3)sc2n1,75.7%
6,COc1ccc2oc3c4[nH]c5ccccc5c4c4c(c3c2c1)C(=O)N(C(=O)OC(C)(C)C)C4=O,0.48% (active)
7,O=C(Cn1c(/C=C/c2cccc([N+](=O)[O-])c2)nc2ccccc2c1=O)Nc1ccccc1,56.1%
8,C/C(=N\N=C1/C(=O)Nc2ccc(Cl)cc21)c1ccc2c(c1)Nc1ccccc1S2,-6.39% (active)
9,C#C[C@]1(O)CC[C@H]2[C@@H]3CC=C4c5sc(-c6ccc(O)c(O)c6)nc5CC[C@]4(C)[C@H]3CC[C@@]21C,-78.6% (active)
10,COc1ccc(/C=N/NC(=O)Cn2nc(Cc3ccc(OC)cc3)c3onc(C)c3c2=O)cc1,45.2%
11,COc1ccc(C2=NN(c3ccccc3)C(c3ccc(OC)c(OCc4ccccc4)c3)C2)cc1OC (stereo not given),101%
12,COc1ccc2[nH]c(O)c(N=NC(=O)Cn3c(-c4ccccc4)nc4cc(C)ccc43)c2c1,15.3%
13,CCCSc1nc(NCCc2c[nH]c3ccccc23)c(C#N)c(-c2ccccc2)n1,73.5%
14,COC(=O)/C=C/c1cccc2c1C(=O)NC(C)(c1cc3cc4ccccc4cc3oc1=O)N2 (stereo not given),26.9%
15,COc1c(F)ccc(C(=O)Nc2ccc3nc(NC(=O)C4CCCN(S(=O)(=O)c5ccc(C#N)cc5)C4)sc3c2)c1F (stereo not given),91.6%
16,CN(C)c1ccnc(CNCCSC2(c3ccc(C(F)(F)F)cc3)c3ccccc3C=Cc3ccccc32)c1,2.72% (active)
17,CCCCSc1nc(NCCc2c[nH]c3ccccc23)c(C#N)c(-c2ccc(F)cc2)n1,74.5%
18,CC1(C)CC[C@]2(C(=O)O)CC[C@]3(C)C(=CCC4[C@@]5(C)C[C@@H](O)[C@@H]6OC(c7ccccc7Br)OC[C@@]6(C)C5CC[C@]43C)C2C1 (stereo not given in full),16.6%
19,CC12CC[C@@H]3[C@]4(C)COC(c5cn[nH]c5-c5cccc(Br)c5)O[C@@H]4CC[C@@]3(C)[C@@H]1CC(C1=CCOC1=O)O2 (stereo not given in full),25%
20,Cc1ccc(-c2nnc3ccc(N/N=C/c4ccccc4)nn23)cc1,93.1%

row,SMILES,growth
1,CC(=O)Oc1ccc(/C=C/C(=O)N[C@@H](Cc2ccccc2)C(O)C(=O)NCc2ccccc2)cc1OC(C)=O (stereo not given in full),87.7%
2,C=C1CC[C@@H]2[C@]3(C)COC(c4cn[nH]c4-c4ccc(C)cc4)O[C@@H]3CC[C@@]2(C)[C@@H]1C/C=C1/C(=O)OCC1O (stereo not given in full),41.5%
3,CC1CN(c2oc(-c3ccc([N+](=O)[O-])cc3)nc2C#N)CC(C)O1 (stereo not given),102%
4,Nc1cc2ccccc2c(=O)n1NC(=O)c1ccc(I)cc1,94.6%
5,CC(=O)Nc1ccc(-n2cnc3ccc(-c4ccc(O)cc4)cc32)cc1,44%
6,COc1cc(-c2ccc(/C=N/NC(=O)c3[nH]c4ccc(Br)cc4c3-c3ccccc3)s2)cc(OC)c1OC,77.1%
7,CCCSc1nc(NCCc2c[nH]c3ccccc23)c(C#N)c(-c2ccc(OC)cc2)n1,53.3%
8,O=C(O)c1ccc(-c2ccc(/C=N/NC(=O)c3[nH]c4ccc(Br)cc4c3-c3ccccc3)o2)cc1,49.5%
9,CN(C)c1ccnc(NCCCSC(c2ccccc2)(c2ccccc2)c2ccccc2)c1,48.4%
10,CN1CCN(c2ccc3c(c2)nc(NNC(=O)c2cnccn2)c2cccn23)CC1,0.0581% (active)
11,O=S(=O)(Nc1cccc(-n2cnc3cc(-c4ccc(O)cc4)ccc32)c1)C1CC1,37.7%
12,COc1ccc(N2N=C(c3ccc4c(c3)OCO4)CC2c2cccc(NC(=O)CCCNS(=O)(=O)c3ccc(F)cc3)c2)cc1 (stereo not given),49.1%
13,COc1ccc(NC(=O)[C@@H](N)Cc2ccccc2)cc1C(=O)Nc1cccc(C2CC(=O)c3c(cc(OC)c(OC)c3OC)O2)c1 (stereo not given in full),68.9%
14,O=c1[nH]n(C(=S)N/N=C/c2ccccc2Cl)c(=O)c2ccccc12,7.02% (active)
15,Cc1ccc(S(=O)(=O)c2nc(S(=O)(=O)c3ccc(C)cc3)c(N3CCC(O)CC3)s2)cc1,62.1%
16,Cn1cc(-c2nc(N)nnc2-c2c[nH]c3ccc(F)cc23)c2cc(Br)cnc21,11.1%
17,CN(C)CCn1c2ccccc2c2nc3cc(C(F)(F)F)ccc3nc21,21.7%
18,CSc1ccccc1NC(=O)c1ccc2nnn(/C(C#N)=C/c3ccccn3)c2c1,-27.2% (active)
19,C/C(=N\Nc1ccc(S(N)(=O)=O)cc1)c1ccc(N=Nc2c(Nc3ccccc3)[nH][nH]c2=O)cc1,75%
20,O=C(/C=C/c1ccc(-c2ccccc2)cc1)c1nc2ccccc2n1Cc1ccc(Br)cc1,64.7%
